# An excerpt weighted towards active compounds, which were near 32% of everything screened.
# PostGolgi yeast = growth inhibition of a yeast mutant, post-Golgi transport screen; inhibition, % at 10 µM; 0.9% of 98,000 active; AID 739; post-Golgi transport phenotypic cell assay;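 further: yeast cells grown in 1536-well plates; yeast grown about 18 h at 30C before absorbance read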
# CYP2C19 inh = human CYP2C19 inhibition; P33261; CYP2C19 Supersomes, luciferin-H EGE luminescence, 30 min; inhibition, % at 5 µM; 21% of 96,000 active; AID 778;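 active means CYP2C19 inhibition above a set limit at 5 µM in the primary screen, cut at about 50% in these data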;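 further: plate controls were negative control wells for no effect and 2.5 mM tranylcypromine positive control for full effect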
# CYP2C9 inhib = human CYP2C9 inhibition | AID 777 | inhibition, % at 5 µM | P11712 | 20% of 96,000 active | CYP2C9 Supersomes, luciferin-H conversion, luminescence;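 active means blocking of liver enzyme CYP2C9 beyond about 50% at 5 µM, limit read from the data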
# Target sequence (P11712 whole entry, looked up): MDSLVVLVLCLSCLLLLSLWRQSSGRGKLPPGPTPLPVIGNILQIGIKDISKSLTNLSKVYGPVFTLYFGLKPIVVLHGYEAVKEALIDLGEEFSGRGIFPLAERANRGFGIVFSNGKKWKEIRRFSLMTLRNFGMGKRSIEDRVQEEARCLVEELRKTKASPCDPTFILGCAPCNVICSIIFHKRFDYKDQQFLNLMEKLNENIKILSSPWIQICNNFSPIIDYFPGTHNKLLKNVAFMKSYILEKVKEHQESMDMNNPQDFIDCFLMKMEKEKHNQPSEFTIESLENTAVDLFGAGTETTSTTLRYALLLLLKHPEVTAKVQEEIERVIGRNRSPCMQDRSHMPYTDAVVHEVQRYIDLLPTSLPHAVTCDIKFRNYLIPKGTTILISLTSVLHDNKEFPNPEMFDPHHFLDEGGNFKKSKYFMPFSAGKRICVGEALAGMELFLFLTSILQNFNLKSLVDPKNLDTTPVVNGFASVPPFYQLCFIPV
# PostGolgi ctrl = growth of the yeast control strain, post-Golgi counter-screen; 5% of 98,000 active; efflux-deficient yeast background strain, growth absorbance A615, 16 h; inhibition, % at 10 µM
# CYP2C9 activ = CYP2C9 (human) activation; P11712; activation factor at 5 µM; recombinant CYP2C9, luciferin-H conversion, luminescence; hits give high values; factor 1 = untreated enzyme, 0 = blocked; AID 1024; 1.4% of 96,000 active;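 active means activation factor of 2 or more for CYP2C9 at a 5 µM dose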;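 further: 0 = sulfaphenazole-blocked wells and 1 = vehicle-only wells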
# CYP2C19 activ = cytochrome P450 2C19 (human) activation; P33261; recombinant CYP2C19, luciferin-H EGE luminescence; hits give high values; 0 = fully inhibited enzyme, 1 = untreated enzyme; activation factor at 5 µM; 96,000 tested, under 10 active;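 active means activation factor of at least 2 at 5 µM in the primary screen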;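 further: 0 = wells with 2.5 mM tranylcypromine and 1 = vehicle-only wells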
# Starred values were filed as active, the others as inactive; nt = not tested or not shown. Unless noted, no stated cut-off is given here; in the data, active means inhibition above about 30%; inactive means the rest.
SMILES,PostGolgi yeast,CYP2C19 inh,CYP2C9 inhib,PostGolgi ctrl,CYP2C9 activ,CYP2C19 activ
Cn1cccc1C(=O)NC(=O)COC(=O)C12CC3CC(CC(O)(C3)C1)C2,-2.0,17.0,28.7,2.7,0.7,0.8
COc1cc(NS(=O)(=O)c2ccc(NC(=O)NC3CCCCC3)cc2)nc(OC)n1,1.1,-6.6,8.3,4.5,0.9,1.1
O=C(CSc1nnc(CNc2ccccc2)o1)N1CCCc2ccccc21,9.4,26.0,25.3,-5.0,0.7,0.7
O=C(c1ccccc1)c1ccncc1,-0.8,20.8,28.4,-10.1,0.7,0.8
CS(=O)(=O)N(CC(=O)Nc1ccccc1C(=O)NCc1ccco1)c1ccc2c(c1)OCCO2,-7.7,37.1,91.1*,2.1,0.1,0.6
CC1=CC(c2ccc(Cl)cc2)n2nc(NC(=O)c3ccccc3)nc2N1 (configuration not stated),-0.3,10.3,42.7,-2.7,0.6,0.9
Cc1cccc(N(C)S(=O)(=O)c2ccc3c(c2)CCC(=O)N3)c1,-1.9,28.1,6.3,5.8,0.9,0.7
Fc1ccc(OCc2nc(-c3ccc(Br)o3)no2)c(F)c1,5.8,94.4*,27.4,2.8,0.7,0.1
O=C(COc1ccc(S(=O)(=O)N2CCc3ccccc32)cc1Cl)NCc1ccccn1,4.1,93.9*,94.5*,17.4,0.1,0.1
O=C(COC(=O)c1ccccc1NC(=O)c1ccccc1)c1ccc([N+](=O)[O-])cc1,5.7,62.7*,70.3*,22.3,0.3,0.4
O=C(CSc1n[nH]c(-c2cccs2)n1)N1CCN(S(=O)(=O)c2ccccc2)CC1,6.3,31.7,51.0*,-3.7,0.5,0.7
COc1ccccc1NC(=O)/C(C#N)=C/C=C/c1ccco1,-5.2,-3.7,-203.2,2.5,3*,1
O=C(N/C(=C/c1ccc(Cl)cc1)c1nc2ccccc2[nH]1)c1ccco1,23.4,5.8,-5.0,-3.2,1.1,0.9
Cc1ccc(C(=O)N2CCN(c3ccccc3)CC2)cc1S(=O)(=O)N1CCCC1,3.5,77.5*,84.1*,12.2,0.2,0.2
COc1ccc(-c2c(C)nn3c(N4CCC(C(=O)NCCN(C)C)CC4)cc(C)nc23)cc1OC,14.3,-10.4,-3.7,6.5,1,1.1
COc1ccc(NC2c3ccccc3C(=O)N2Cc2ccco2)cc1OC (configuration not stated),-11.6,64.2*,33.3,0.8,0.7,0.4
COc1ccc(NC(=S)N2CCN(C/C=C/c3ccccc3)CC2)cc1OC,5.5,8.7,8.6,3.8,0.9,0.9
Cc1cc(C(=O)CSc2nnnn2C)c(C)n1CCc1ccc(F)cc1,11.9,65.1*,14.6,-6.7,0.9,0.3
Cc1sc(-c2ccccn2)nc1OC(=O)c1cccc(Cl)c1Cl,12.8,-2.2,71.8*,-0.1,0.3,1
Cc1n[nH]c(C)c1S(=O)(=O)N1CCCCCC1,1.1,38.2,11.4,-0.5,0.9,0.6
O=C(Cn1nc(C(F)(F)F)c2c1CCCC2)Nc1ccc2c(c1)OCO2,-4.5,86.7*,53.3*,10.8,0.5,0.1
Cc1cc2ccccc2c(=O)n1CC(=O)Nc1ccc2c(c1)OCCO2,-4.8,55.7*,62.9*,-0.6,0.4,0.4
CNC(=O)CN1C(=O)NC2(CCc3ccccc32)C1=O (configuration not stated),21.9,24.8,15.7,-8.7,0.8,0.8
Cc1cccc2cc3c(NC(=O)C(C)C)nn(C)c3nc12,-2.4,8.1,1.9,8.4,1,0.9
COC(=O)c1ccccc1OCC(=O)NC1CCCCC1,-2.4,64.2*,49.0,-9.8,0.5,0.4
COc1nc(C)nc(NC(=O)NS(=O)(=O)c2ccc(C)cc2)n1,-5.4,-0.4,-21.4,-1.6,1.2,1
Cc1cccc(NCN2C(=O)C3C4C=CC(C4)C3C2=O)c1 (configuration not stated),21.3,11.4,-2.6,33.2*,1,0.9
COc1ccc(CCNC(=O)CCN2C(=O)COc3ccccc32)cc1OC,-2.1,82.1*,23.6,10.6,0.8,0.2

# From PubChem BioAssay
